About 79,000 compounds went through this panel and 15% of them were active in at least one assay; those are over-represented in the sample as a whole. Values without a mark were called inactive. Active and inactive are the calls of the source. Rule as the data show it: active = growth inhibition above about 70%; inactive = the rest.
What was measured:
[1] = NCI Yeast Anticancer Drug Screen. Data for the wt1 strain (AID 149);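 also: 0% = growth of vehicle-treated wt1 cultures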; details: S. cerevisiae wt1 strain (SPY 50644) growth inhibition, stronger effect = higher value
In short: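 Each compound is tested on wt1 yeast and the loss of growth versus vehicle gives the inhibition value.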

[2] = NCI Yeast Anticancer Drug Screen. Data for the rad50EPP+ strain (AID 151);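 also: 0% = growth of vehicle-treated control cultures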; details: S. cerevisiae rad50 mutant strain, stronger effect = higher value
In short: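 Vehicle-normalised growth inhibition; rad50EPP+ yeast strain, altered in DNA damage repair, compound-treated.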

[3] = NCI Yeast Anticancer Drug Screen. Data for the mgt1 strain (AID 153); details: S. cerevisiae mgt1 mutant growth inhibition, stronger effect = higher value
In short: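 Vehicle-normalized growth inhibition is determined in mgt1 yeast, a strain selected for a defined alteration in DNA repair or cell cycle control.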

[4] = NCI Yeast Anticancer Drug Screen. Data for the rad50 strain (AID 155);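 also: 0% = growth of vehicle-only cultures of the same strain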; details: S. cerevisiae rad50 strain growth inhibition, stronger effect = higher value
In short: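 Vehicle-treated cultures provide the reference for the growth inhibition reported for compound-exposed, repair-deficient yeast.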

[5] = NCI Yeast Anticancer Drug Screen. Data for the mec2-1 strain (AID 157); details: S. cerevisiae mec2-1 strain, stronger effect = higher value
In short: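 Mutant yeast (mec2-1) grown with compound; growth inhibition relative to vehicle control reported.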

[6] = NCI Yeast Anticancer Drug Screen. Data for the rad14 strain (AID 159);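 also: 0% = growth of vehicle-treated control cultures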; details: S. cerevisiae rad14 strain growth inhibition, stronger effect = higher value
In short: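 Inhibition of growth is reported for a repair-deficient yeast mutant following compound treatment, calculated relative to cultures that received vehicle.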

[7] = NCI Yeast Anticancer Drug Screen. Data for the sgs1 mgt1 strain (AID 161);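 also: 0% = growth of cultures given vehicle only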; details: S. cerevisiae sgs1 mgt1 strain, stronger effect = higher value
In short: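 This yeast growth screen uses a strain with defined DNA-repair lesions; compound-treated growth is compared with vehicle-treated growth.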

[8] = NCI Yeast Anticancer Drug Screen. Data for the CLN2oe strain (AID 163);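 also: 0% = growth of vehicle-only control cultures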; details: S. cerevisiae CLN2oe strain, stronger effect = higher value
In short: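 Compounds are applied to yeast harbouring a defined cell-cycle control change; reduced growth compared with vehicle-treated controls gives the value.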

[9] = NCI Yeast Anticancer Drug Screen. Data for the cln2 rad14 strain (AID 165);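 also: 0% = growth equal to vehicle treated cultures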; details: S. cerevisiae cln2 rad14 strain, stronger effect = higher value
In short: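 Readout is yeast growth inhibition versus vehicle-treated controls, using a strain with cln2 and rad14 alterations exposed to compound.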

[10] = NCI Yeast Anticancer Drug Screen. Data for the bub3 strain (AID 167); details: S. cerevisiae bub3 mutant strain, stronger effect = higher value
In short: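 Mutant yeast screening strain plus compound; vehicle-treated cultures serve as the 0% inhibition reference.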

[11] = NCI Yeast Anticancer Drug Screen. Data for the wt2 strain (AID 169); details: S. cerevisiae wt2 strain growth inhibition, stronger effect = higher value
In short: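 Against vehicle-treated controls, the growth of yeast exposed to each compound was compared, and the inhibition was recorded.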

[12] = NCI Yeast Anticancer Drug Screen. Data for the mlh1 strain (AID 171);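 also: 0% = growth of vehicle-treated control cultures of the same strain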; details: S. cerevisiae mlh1 strain growth inhibition, stronger effect = higher value
In short: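 Measured: yeast growth. Reference: vehicle-treated controls. Organism: strain with a defined alteration affecting DNA damage repair or cell cycle control, treated with compound.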

[13] = NCI Yeast Anticancer Drug Screen. Data for the sgs1 strain (AID 173);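 also: 0% = growth of vehicle-only control cultures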; details: S. cerevisiae sgs1 mutant, stronger effect = higher value
In short: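 Each compound was added to cultures of the altered yeast strain. Growth was recorded, and inhibition was derived by comparison with vehicle controls.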

[14] = NCI Yeast Anticancer Drug Screen. Data for the mlh1 rad18 strain (AID 175); details: S. cerevisiae mlh1 rad18 strain growth inhibition, stronger effect = higher value
In short: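 Genetically defined yeast (DNA repair-deficient) exposed to compounds; growth inhibition determined relative to vehicle.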

[15] = NCI Yeast Anticancer Drug Screen. Data for the rad18 strain (AID 177); details: S. cerevisiae rad18 mutant growth inhibition, stronger effect = higher value
In short: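 Vehicle-treated cultures served as the baseline for scoring compound-induced growth inhibition in DNA-repair-mutant yeast.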

[16] = at 5.0 µM (retest, dose inferred, filed as 0.5)
[17] = at 50.0 µM (retest, dose inferred, filed as 5.0)

With Nc1ccc2cc(Br)c3ccccc3c2c1 the growth inhibition ([1]; at 1.2 µM) was 0%, the growth inhibition ([1]; at 3.7 µM) was 1% and the growth inhibition ([1]; at 11.0 µM) was -2%. For the same molecule, the growth inhibition ([1]; at 33.0 µM) was -2%, the growth inhibition ([1]; at 100.0 µM) was 75% (active) and the growth inhibition ([2]; at 1.2 µM) was 3%. The growth inhibition ([2]; at 3.7 µM) was 5%, the growth inhibition ([2]; at 11.0 µM) was 22% and the growth inhibition ([2]; at 33.0 µM) was 39%. For the same molecule, the growth inhibition ([2]; at 100.0 µM) was 26%, the growth inhibition ([3]; at 1.2 µM) was -1% and the growth inhibition ([3]; at 3.7 µM) was -3%. It also gave a growth inhibition ([3]; at 11.0 µM) of -1%, a growth inhibition ([3]; at 33.0 µM) of -1% and a growth inhibition ([3]; at 100.0 µM) of -3%. It also gave a growth inhibition ([4]; at 1.2 µM) of 0%, a growth inhibition ([4]; at 3.7 µM) of 1% and a growth inhibition [4, 16] of 5%. The growth inhibition ([4]; at 11.0 µM) was 1%, the growth inhibition ([4]; at 33.0 µM) was 16% and the growth inhibition [4, 17] was 41%. For the same molecule, the growth inhibition ([4]; at 50.0 µM) was 86.2% (active), the growth inhibition ([4]; at 100.0 µM) was 20% and the growth inhibition ([5]; at 1.2 µM) was -3%. The growth inhibition ([5]; at 3.7 µM) was -1%, the growth inhibition [5, 16] was -18% and the growth inhibition ([5]; at 11.0 µM) was 0%. For the same molecule, the growth inhibition ([5]; at 33.0 µM) was 3%, the growth inhibition [5, 17] was 6% and the growth inhibition ([5]; at 50.0 µM) was 73.7% (active). The growth inhibition ([5]; at 100.0 µM) was 6%, the growth inhibition ([6]; at 1.2 µM) was -1% and the growth inhibition ([6]; at 3.7 µM) was 0%. It also gave a growth inhibition ([6]; at 11.0 µM) of 4%, a growth inhibition ([6]; at 33.0 µM) of 8% and a growth inhibition ([6]; at 100.0 µM) of 21%. The growth inhibition [7, 16] was 13%, the growth inhibition [7, 17] was 50% and the growth inhibition ([7]; at 50.0 µM) was 88.5% (active). For the same molecule, the growth inhibition ([8]; at 1.2 µM) was -2%, the growth inhibition ([8]; at 3.7 µM) was -19% and the growth inhibition ([8]; at 11.0 µM) was -1%. The growth inhibition ([8]; at 33.0 µM) was -4%, the growth inhibition ([8]; at 100.0 µM) was -16% and the growth inhibition [9, 16] was 15%. The growth inhibition [9, 17] was 18%, the growth inhibition ([9]; at 50.0 µM) was 40.1% and the growth inhibition ([10]; at 1.2 µM) was 0%. For the same molecule, the growth inhibition ([10]; at 3.7 µM) was 2%, the growth inhibition [10, 16] was 10% and the growth inhibition ([10]; at 11.0 µM) was 2%. For the same molecule, the growth inhibition ([10]; at 33.0 µM) was -1%, the growth inhibition [10, 17] was 31% and the growth inhibition ([10]; at 50.0 µM) was 71.5% (active). The growth inhibition ([10]; at 100.0 µM) was -6%, the growth inhibition ([11]; at 1.2 µM) was -1% and the growth inhibition ([11]; at 3.7 µM) was 0%. The growth inhibition ([11]; at 11.0 µM) was -3%, the growth inhibition ([11]; at 33.0 µM) was 2% and the growth inhibition ([11]; at 100.0 µM) was 80% (active). The growth inhibition ([12]; at 1.2 µM) was -1%, the growth inhibition ([12]; at 3.7 µM) was -1% and the growth inhibition ([12]; at 11.0 µM) was -1%. The growth inhibition ([12]; at 33.0 µM) was 1%, the growth inhibition ([12]; at 100.0 µM) was 2% and the growth inhibition ([13]; at 1.2 µM) was -2%. For the same molecule, the growth inhibition ([13]; at 3.7 µM) was -2%, the growth inhibition ([13]; at 11.0 µM) was -1% and the growth inhibition ([13]; at 33.0 µM) was 4%. The growth inhibition ([13]; at 100.0 µM) was 9%, the growth inhibition [14, 16] was 28% and the growth inhibition [14, 17] was 65%. The growth inhibition ([14]; at 50.0 µM) was 90.3% (active), the growth inhibition ([15]; at 1.2 µM) was -3% and the growth inhibition ([15]; at 3.7 µM) was -2%. The growth inhibition ([15]; at 11.0 µM) was -4%, the growth inhibition ([15]; at 33.0 µM) was -1% and the growth inhibition ([15]; at 100.0 µM) was -5%.
